Screening data from PubChem BioAssay.
The list is not random: actives were taken first. Their share in the collection is about 5.3%.
Six1-Eya2 inh = inhibitors of human Six1/Eya2 interaction. Q15475+O00167. AlphaScreen GST-Six1/His-Eya2 binding, biochemical; active compounds read low. activity change, % (test concentration not listed). actives 0.56% (n = 360,000). AID 651725; in the data active = activity change below about -65%; inconclusive = mostly about -30% to -63%
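Six1/Eya2 binding was read as AlphaScreen signal after compounds were pinned into GST-Six1 plus His-tagged Eya2 (5X stock 250/500 nM) in pH 8.0 Tris/NaCl/TCEP buffer, beads added, then incubated 1 h, 37 C, dark.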
JMJD2A Tudor = JMJD2A Tudor domain (human) inhibition. AID 504339. Potency, µM (highest dose often 114 µM), actives largely listed as inhibitors. actives 4.4% (n = 390,000). AlphaScreen JMJD2A-Tudor / H3K4me3 peptide binding; note: nearly all actives have a fitted effect of over 50% in size
BAZ2B block = inhibitors of human BAZ2B bromodomain. actives 4.4% (n = 360,000). Q9UIF8. AlphaScreen BAZ2B-H3K14Ac peptide displacement. Potency, µM (top dose mostly 114 µM), hits mostly inhibitors; note: nearly all actives have a fitted effect of over 60% in size
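Complex of BAZ2B and biotin-H3K14Ac (50 nM apiece) forms over 30 min at RT, then faces library compounds up to 110 uM for another 30 min; AlphaScreen beads added, 20 min dark incubation, luminescence read.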
HP1b binding inh = inhibitors of HP1-beta chromodomain binding to methylated histone tails; actives 0.56% (n = 390,000); Potency, µM (doses to about 114 µM), usual class: inhibitors; P83916; AlphaScreen HP1-beta / biotin-H3K9me3 peptide binding; note: nearly all actives have a fitted effect of over 70% in size
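Compound inhibition of the preformed complex between 50 nM HP1-beta and 50 nM biotinylated H3K9me3 peptide was read by AlphaScreen. Buffer was PBS pH 7.4 with 0.01% Tween-20. Incubations ran 30 min at room temperature, with 10 ug/mL donor/acceptor beads.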
CtBP-E1A inh = CtBP/E1A binding inhibition | AlphaScreen GST-E1A/His-CtBP binding, 1536-well; active compounds read low | activity change, % (concentration not given with the values) | actives 0.49% (n = 340,000) | AID 651724; in the data active = activity change below about -65%; inconclusive = mostly about -30% to -63%
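Homogeneous bead-based format: GST-tagged E1A captured on glutathione donor beads, His-tagged CtBP on nickel acceptor beads; compounds precede bead addition by 2 h at 37 °C.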
TDP1 inh = blocks human tyrosyl-DNA phosphodiesterase 1; actives 0.28% (n = 350,000); Potency, µM (doses to about 130 µM), usual class: inhibitors; Q9NUW8; recombinant TDP1, AlphaScreen DNA substrate cleavage; AID 485290; note: nearly all actives have a fitted effect of over 40% in size
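Steps: enzyme plus compound, 15 min RT; add biotin/phosphotyrosine-FITC oligonucleotide (15 nM final), react 5 min; add donor/acceptor beads (10 ug/ml final), 10 min; read AlphaScreen. Tdp1 at 1 nM final.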
Hits are given with their value; 0 = inactive; ? = inconclusive; - = no result given; [ ] = remark or other dose. Unless noted, calls come from the whole dose curve; as a rule, active = well fitted inhibition curve with a large enough effect; inconclusive = small, poorly fitted or top-dose-only effect; inactive = no such curve, though single readings can be large or run the other way.

SMILES	Six1-Eya2 inh	JMJD2A Tudor	BAZ2B block	HP1b binding inh	CtBP-E1A inh	TDP1 inh
O=C(c1nnsc1S(=O)c1ccc(Cl)cc1)N1CCOCC1 (stereo not drawn)	0	7.08µM	0	?	0	0
CCOC(=O)C1CCN(Cc2ccc(N(C)C)cc2)CC1	0	3.55µM	44.7µM	?	0	0
COC(=O)C1=C(C)N(Cc2cccnc2)C(=O)/C1=C\c1cccs1	-	-	28µM	-	-	0
CCCn1c(=O)c2sccc2n2c(CCCC(=O)NCCc3ccc(Cl)cc3)nnc12	-	0	0	0	-	0
O=[N+]([O-])c1ccc(Cl)c(-c2ccc(/C=N/n3cnnc3)o2)c1	0	?	?	0	0	-
Cc1nc2ccc(Cc3ccc4nc(C)[nH]c4c3)cc2[nH]1	0	0	0	0	0	0
O=c1[nH]c2ccc(NCc3ccccc3OCc3ccc(Cl)cc3)cc2[nH]1	?	28µM	22µM	?	?	0
N#Cc1cc2c([nH]c1=O)CCCC2	0	0	0	0	0	0
CCCNC(=O)N1CCN(S(=O)(=O)c2ccc3c(ccn3C)c2)CC1	-	0	0	0	-	0
O=[N+]([O-])c1ccc(N2CCCCC2)cc1N1CCOCC1	0	0	0	0	0	0
S=C(NCc1ccccc1)NC1CCCc2ccccc21 (stereo not drawn)	0	0[11.4 µM]	0	0	-	0
CCCCNC(=O)CCCn1c(=S)[nH]c2cc3c(cc2c1=O)OCO3	0	0	0	0	0	0
CCOc1ccc(CNC(=O)Cn2ccc3cc(S(=O)(=O)N4CCCCC4)ccc32)cc1	-	0	0	0	-	0
CC1(C)C=Cc2c(ccc3c2OC[C@H](c2ccc(O)cc2O)C3)O1	0	50.1µM	50.1µM	0	0	0
C=CC[C@H]1Cc2c(cccc2[N+](=O)[O-])[C@H](CC=C)N1	0	0	39.8µM	0	?	0
CCOc1ccc2nc3cc(N=Nc4ccc(N)nc4N)ccc3c(N)c2c1	?	56.2µM	-	?	-76.1	-
CN(C)CCNC(=O)c1scc2c1CCCC2	0	89µM	?	0	0	0
Cc1ccc(Cl)cc1NC(=O)COCc1cc(-c2ccco2)on1	-	0	0	0	-	0
O=C(CSc1nnc(SCc2cccc3ccccc23)s1)N=Nc1c(O)[nH]c2ccccc12	-	-	50µM	-	-	0
O=C(COc1ccccc1F)N1N=C(c2cccs2)CC1c1ccco1 (stereo not drawn)	0	14µM	?	0	0	0
COc1ccc(CCNC(=O)Cn2cc(S(=O)(=O)Cc3cccc(Cl)c3)c3ccccc32)cc1OC	-	0	0	0	-	0
O=C(Nc1cc2c(cc1C(=O)c1ccccc1Cl)OCCO2)c1ccccc1	-	0	0	0	-	0[12.3 µM]
CO[C@@H]1COC(=O)C/C=C\[C@@H](C)[C@H](OC)COC(=O)[C@H](COCc2ccccc2)NC(=O)C/C=C\[C@H]1C	-	-	-	-	-	0[21 µM]
O=C(Nc1nnc(C2=COCCO2)o1)c1ccc(Cl)cc1	0	79µM	56µM	0	0	0
COc1ccc(CN2CCC(Cc3ccccc3)CC2)cc1OC	0	20µM	?	?	0	-
SMILES	Six1-Eya2 inh	JMJD2A Tudor	BAZ2B block	HP1b binding inh	CtBP-E1A inh	TDP1 inh
CCCSc1nc(-c2ccc(OC)cc2)cc(-c2ccccc2OC)c1C#N	-	0	0	0	-	0[12.3 µM]
O=C(c1ccccc1)N1CCN(Cc2cccc(Oc3ccccc3)c2)CC1	0	40µM	50µM	0	0	0
CS(=O)(=O)N1CCN(c2ccc(NC(=O)C(c3ccccc3)c3ccccc3)cc2)CC1	0	0	0	0	0	0
N#Cc1ccc2c(c1)C[C@]1(c3ccsc3)Oc3c(c(=O)oc4ccccc34)C2O1	-	-	12.6µM	-	-	-
CCCn1cnc2cc(NCc3ccccn3)ccc21	0	56µM	50µM	0	0	0
Cc1ccc(-n2cc(CN(C)Cc3nccn3C)c(-c3ccc(F)cc3)n2)cc1	0	44.7µM	20µM	?	0	0
COc1ccccc1N1CCN(C(=O)COc2cccc3ccccc23)CC1	0	0	0	0	0	0
COc1ccc(CCN(C)CC(=O)Nc2cc(C)nc3ccccc23)cc1OC	0	0.794µM	22.4µM	22.4µM	0	0
COc1ccc(C(=O)NCCn2cc(SCc3cc(C)ccc3C)c3ccccc32)cc1	-	0	?	0	-	0
Cc1ccc(-c2nc3c4ccccc4ccn3c2CN2CCCCC2)cc1	0	?	50.1µM	0	0	-
COc1ccc(N2CCN(C(CNS(=O)(=O)c3ccccc3)c3ccccc3)CC2)cc1 (stereo not drawn)	0	16µM	25µM	?	?	0
Nc1nc(O)c(N=Nc2ccc(S(N)(=O)=O)cc2)c(=O)[nH]1	0	0	0	0	0	-
O=C1C2C3C=CC(C3)C2C(=O)N1CN(Cc1ccccc1)CN1C(=O)C2C3C=CC(C3)C2C1=O (stereo not drawn)	0	0	0	0	0	0
O=C(Nc1cc(S(=O)(=O)N2CCOCC2)ccc1N1CCCC1)c1ccc2c(c1)S(=O)(=O)c1ccccc1C2=O	0	?	?	4µM	0	0
O=c1c2sc3ccccc3c2n(Cc2ccccc2)c(=O)n1CCc1ccccc1	-	0	0	0	-	0
COCCNC(=O)CCCn1c(SCC(=O)Nc2cccc(C)c2)nc2c(sc3ccccc32)c1=O	-	0	?	0	-	0
C=C(C)C(=O)C1CCCCC1	-	-	-	-	-	0
O=C(CCl)N1N=C(c2cccs2)CC1c1ccco1 (stereo not drawn)	0	0	0	0	0	0
COc1ccc(CNc2ncncc2-c2ccc3c(c2)OCO3)c(OC)c1	-	-	-	-	-	0
O=[N+]([O-])c1cccc(-c2csc(N/N=C/c3cccc(O)c3)n2)c1	0	56.2µM	?	44.7µM	?	0
CC(C(=O)Nc1ccccc1C(=O)N1CCOCC1)N(c1ccccc1)S(C)(=O)=O (stereo not drawn)	0	39.8µM	0	?	0	0
O=C(NC1CCN(C(=S)NCCc2ccccc2)CC1)C1CC1	0	0	?	0	-	0
COc1cccc(N=Nc2ccc3ccccc3c2O)c1	-82	2.8µM	1.6µM	?	-	-
Nc1nc(-c2cccs2)c(-c2cccs2)s1	0	0	?	?	0	-
COc1ccc(CCNC(=O)c2ccc(Cn3c(=O)c4ccccc4n(Cc4ccc(F)cc4Cl)c3=O)cc2)cc1OC	-	0	0	0	-	0
SMILES	Six1-Eya2 inh	JMJD2A Tudor	BAZ2B block	HP1b binding inh	CtBP-E1A inh	TDP1 inh
O=C(Nc1ccc2c(c1)OCCO2)c1coc2ccccc2c1=O	0	28.2µM	0	0	0	0
CC(/C=C1\SC(=S)N(CCC(=O)Nc2nc(C)cs2)C1=O)=C\c1ccccc1	0	40µM	?	0	0	-
CSc1ccccc1NC(=S)N/N=C/c1cccn1Cc1cccc(C)c1	0	0	8.91µM	0	0	0
C/C(=N\NC(=O)c1ccncc1)c1cc2ccccc2o1	0	0	0	0	0	0
COc1ccc(OC)c(C2=Nn3c(nnc3-c3ccco3)SC2)c1	?	0	0	0	?	0
CCOCCCNC(=O)c1ccc(Cn2c(=S)[nH]c3c([nH]c4ccc(OC)cc43)c2=O)cc1	0	0	0	0	-	0
Cc1cc(N(C)C)ccc1N=Nc1ccc2ncccc2c1	-83.5	6.31µM	3.16µM	8.91µM	-	0
COc1cc2cc(CNc3ccccc3)c(=O)n(CC(=O)Nc3ccccc3)c2cc1OC	-	0	0	0	-	0
